# Data published in PMC5540273 (PLoS ONE, 2017).
# Like-named read-outs stand apart in the source and are kept apart here.
# How the values were obtained:
# [1] = test system: ZAK; conditions: concentration: 1 μM, replicates: in singlicate; n = 1
# [2] = test system: ZAP70; conditions: concentration: 1 μM, replicates: in singlicate; n = 1
# [3] = test system: T1, p38-alpha; conditions: n = 1
# T1 construct: gene MAPK14
# [4] = test system: T2, p38-beta; conditions: concentration: 1 μM, replicates: in singlicate; n = 1
# T2 construct: gene MAPK11
# [5] = test system: p38-delta; conditions: concentration: 1 μM, replicates: in singlicate; n = 1
# [6] = test system: T3, p38-gamma; conditions: concentration: 1 μM, replicates: in singlicate; n = 1
# T3 construct: gene MAPK12
# [7] = concentration: 1 μM, replicates: in singlicate
# 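Also: KINOMEscan kinase panel screen.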
SMILES,%Inh [1] [%],%Inh [2] [%],"%Inh [3, 7] [%]",%Inh [4] [%],%Inh [5] [%],%Inh [6] [%],%Inh ([3]; 1 µM) [%]
CNC(=O)c1ccccc1Nc1nc(Nc2ccc(N3CCOCC3)cc2)ncc1Cl.Cl [GSK1576028],13,6,8,2,0,13,
CN1CCN(CCCNc2nccc(-c3c(-c4ccc(F)cc4)nn4cc(C(F)(F)F)ccc34)n2)CC1 [GW621581],17,0,99.8,39,12,18,
O=C(Nc1cccc(-c2nn3ccccc3c2-c2ccnc(Nc3cccc(F)c3)n2)c1)c1c(F)ccc(F)c1Cl [GSK357952],85,0,0,26,36,0,
Cc1cccc(NC(=O)Nc2ccc(Oc3ncnc4ccn(C)c34)cc2)c1,0,0,0,0,0,0,
FC(F)(F)c1ccc(/C=C/c2cncnc2Nc2ccc3[nH]c(Cc4ccccc4)nc3c2)cc1 [GW709199],0,9,0,3,0,35,
COc1cc(Nc2ncc3c(C)nc(-c4cc5ccccc5[nH]4)n3n2)cc(OC)c1OC [GW869516],0,0,9,2,0,16,
Cl.Cl.NCC(C(=O)Nc1cc(Br)c(-c2ccnc3[nH]ccc23)s1)c1ccccc1 (stereo not drawn) [GSK1269851],0,0,0,40,17,0,
Cc1ccc(C)c(NC(=O)NC2CCN(c3ccnc(Nc4ccc(F)cc4)n3)C2)c1 (stereo not drawn) [GSK1379720],15,0,11,0,45,16,
CCn1c(-c2nonc2N)nc2c(C#CC(C)(C)O)nc(OC[C@H](N)c3ccccc3)cc21 [GSK943949],0,0,0,0,0,34,
CC(C)c1nc(-c2cccc(NS(=O)(=O)c3c(F)cccc3F)c2F)c(-c2ccnc(Nc3ccc(N4CCOCC4)nc3)n2)s1 [GSK2008607],99.1,0,81,51,0,0,
Cn1cc(-c2ccc3c(c2)CCN3C(=O)Cc2cccc(F)c2)c2c(N)ncnc21 [GSK2603358],0,55,0,0,52,19,
Cc1ccc(F)c(C(=O)Nc2cccc(-c3nn4ccccc4c3-c3ccnc(Nc4cccc(F)c4)n3)c2)c1F [GSK361061],89,0,29,76,0,12,
O=c1[nH]cc(-c2ccc(N3CCOCC3)cc2)c2sc(-c3cn[nH]c3)cc12 [GSK2276055],69,0,8,0,41,36,
Cc1occc1-c1ncc(OC[C@@H](N)Cc2c[nH]c3ccccc23)cc1-c1ccc2[nH]nc(C)c2c1.O=C(O)C(F)(F)F [GSK682037],0,0,89,36,73,72,
O=C(Nc1ccccc1F)NC1CCN(c2ccnc(Nc3ccc(F)cc3)n2)CC1 [GSK1379800],30,47,32,0,45,0,
Nc1ncnc2c1nc(-c1ccccc1)n2-c1ccccc1 [SKF-97293],16,12,12,4,0,26,
COc1cc(Nc2nccc(-c3c(-c4cccc(NC(=O)c5c(F)cccc5F)c4)nn4ncccc34)n2)cc(OC)c1OC [GSK327238],97.2,0,99.9,100,52,21,
COc1cccc(NC(=O)NC2CCN(c3ccnc(Nc4cc(OC)c(OC)c(OC)c4)n3)C2)c1 (stereo not drawn) [GSK1379763],0,0,24,0,8,4,
Clc1ccc(-c2nn3ncccc3c2-c2ccnc(Nc3ccc4c(c3)OCCO4)n2)cc1 [GW829116],9,0,99.7,83,13,0,

SMILES,%Inh [1] [%],%Inh [2] [%],"%Inh [3, 7] [%]",%Inh [4] [%],%Inh [5] [%],%Inh [6] [%],%Inh ([3]; 1 µM) [%]
CN(c1ccc(NC(=O)Nc2cc(C(F)(F)F)ccc2F)cc1)c1ccnc(Nc2ccc(S(N)(=O)=O)cc2)n1 [GW809893],94.8,27,9,88,91.7,85,
Fc1ccc(-c2ncn(C3CCNCC3)c2-c2ccnc(Oc3ccc(-c4ccccc4)cc3)n2)cc1 [SB-245391],17,24,,60,0,26,96
Cc1cccc(Nc2nc(N[C@H]3CCNC3)ncc2C(N)=O)c1.Cl [GSK2197149],0,0,0,0,19,0,
CC(C)(C)c1ccc2nccc(Nc3cccc(O)c3)c2c1 [GW856795],0,42,0,0,12,18,
CC(=O)Nc1nc2cnc(Nc3cc(NC(=O)c4cccc(C5(C#N)CC5)c4Cl)ccc3C)nc2s1,17,0,86,19,17,0,
O=C(Nc1n[nH]c2cc(-c3ccoc3)ccc12)C1CC1 [SB-738481],15,0,0,0,0,1,
Cc1ccc(C(=O)N2CC[C@@H](O)C2)cc1-n1c(C)cc(OCc2ccc(F)cc2F)c(Br)c1=O,0,0,100,95.4,7,5,
CC(=O)N1CCN(c2ccc(Nc3nccc(-c4sc(C(C)C)nc4-c4cccc(NS(=O)(=O)c5cccc(Cl)c5)c4)n3)cn2)CC1 [GSK1660437],96.7,0,32,0,0,11,
COc1ccc(Nc2nccc(NCCNC(=O)c3cc4ccccc4s3)n2)cc1 [GSK1379896],0,0,13,0,11,5,
COc1cc(Nc2nccc(N3CCC(NC(=O)c4cc5ccccc5s4)C3)n2)cc(OC)c1OC (stereo not drawn) [GSK1379760],0,0,3,2,15,26,
Cl.c1ccc(-c2ccc3c(Nc4ccc5[nH]ncc5c4)ccnc3c2)nc1 [GW440137],71,24,8,0,38,14,
COc1ccc(Nc2nccc(N3CCC(NC(=O)Nc4cccc(OC)c4)C3)n2)cc1 (stereo not drawn) [GSK1379742],2,3,1,0,29,0,
C[C@@H](Oc1cc(-n2cnc3cc(-c4ccnc(NCCS(C)(=O)=O)c4)ccc32)sc1C(N)=O)c1ccccc1Cl [GSK907232],27,0,0,14,29,0,
Cc1ccc(S(=O)(=O)Nc2ccc(Nc3nccc(Nc4cccc5[nH]ncc45)n3)cc2)cc1 [GSK581271],13,0,0,0,46,0,
COc1cccc(C2=C(Nc3ccc(Cl)c(C(=O)O)c3)C(=O)NC2=O)c1 [SB-390769],0,5,12,0,45,100,
O=C(Nc1cccc(Oc2ccc3nc(NC(=O)C4CC4)cn3n2)c1)c1ccccc1C(F)(F)F,25,0,9,15,17,42,
Cn1cc(-c2[nH]c3cc(NC(=O)[C@H](N)C4CCCCC4)cc4c3c2C=NNC4=O)cn1,0,17,0,0,0,7,
NCCCC(NC(=O)c1cc(Br)c(-c2ccnc3[nH]ccc23)s1)c1ccccc1.O=C(O)C(F)(F)F.O=C(O)C(F)(F)F (stereo not drawn) [GSK1287544],59,0,0,0,0,10,
